Results filed as inconclusive are left out. Calls of active or inactive are those of the source. The call rests on the fitted dose curve.
Test: Nuclear factor erythroid 2-related factor 2/antioxidant responsive element (Nrf2/ARE) small molecule agonists: luciferase reporter gene qHTS assay in human keratinocytes (AID 1919969); further: nearly all actives have a fitted effect of over 35% in size
Conditions: KeratinoSens HaCaT ARE-luciferase, luminescence, 24 h; series mostly up to 92.4 µM
Potency means the concentration at half of the fitted maximal effect.

SMILES | Potency
CC1(COc2ccc(CC3SC(=O)NC3=O)cc2)CCCCC1 (stereo not drawn) | 29.8 µM (active)
CC(C)CCCC(C)CC=O (stereo not drawn) | inactive
CC(C)C[C@H](NC(=O)[C@H](Cc1ccccc1)NC(=O)c1cnccn1)B(O)O | 0.0422 µM (active)
